Hits are enriched below; roughly 2.5% of the tested compounds scored in any of these assays.
MEKK2mut PB1 HTS: signal of MEK5 binding to mutant human MEKK2 PB1 domain | bead flow cytometry, Alexa488-MEK5 binding to MEKK2 mutant | 0.35% of 290,000 active | percent response, % at 10 µM; in the data active = percent response above about 24%, passing the limit was not always enough
MEKK2wt PB1 HTS: raises or lowers MEK5 binding to wildtype human MEKK2 PB1 domain; Q9Y2U5; bead flow cytometry, Alexa488-MEK5 binding to MEKK2 WT; actives lie on both sides; binding response (% of control), % at 10 µM; 1.1% of 290,000 active; in the data active = binding response below about 67% or above about 130%
GRK2 inh: human GRK2 inhibition via aptamer displacement; bead flow cytometry, FAM-aptamer displacement from GRK2; AID 488847; inhibition of aptamer binding, % at 10 µM; 0.59% of 330,000 active; P25098;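 active = inhibition of aptamer binding above 40%, roughly 3 SD of noise, on plates passing a quality check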;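 note: median bead fluorescence of bound FAM aptamer so fluorescent compounds give negative values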
Target sequence (P25098 whole entry, looked up): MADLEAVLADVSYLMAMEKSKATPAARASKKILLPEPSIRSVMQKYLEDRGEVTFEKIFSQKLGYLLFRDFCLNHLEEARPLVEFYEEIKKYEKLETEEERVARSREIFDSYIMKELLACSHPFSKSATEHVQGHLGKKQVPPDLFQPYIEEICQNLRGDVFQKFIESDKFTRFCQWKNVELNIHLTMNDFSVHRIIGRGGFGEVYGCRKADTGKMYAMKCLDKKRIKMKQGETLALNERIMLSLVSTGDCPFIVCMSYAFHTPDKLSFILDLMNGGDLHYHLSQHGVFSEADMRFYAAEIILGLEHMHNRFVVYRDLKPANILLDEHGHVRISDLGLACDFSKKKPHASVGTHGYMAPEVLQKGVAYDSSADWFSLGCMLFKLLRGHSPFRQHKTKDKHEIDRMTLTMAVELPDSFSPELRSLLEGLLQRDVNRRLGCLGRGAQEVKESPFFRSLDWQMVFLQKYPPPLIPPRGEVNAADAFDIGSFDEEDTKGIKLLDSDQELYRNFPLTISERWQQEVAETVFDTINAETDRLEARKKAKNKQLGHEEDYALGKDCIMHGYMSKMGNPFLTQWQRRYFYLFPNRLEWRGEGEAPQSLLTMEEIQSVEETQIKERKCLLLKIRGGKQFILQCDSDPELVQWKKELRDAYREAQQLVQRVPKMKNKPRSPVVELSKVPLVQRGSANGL
MEKK3 PB1 HTS: modulators (inhibitors or enhancers) of MEK5 binding to human MEKK3 PB1 domain. binding response (% of control), % at 10 µM. 1.4% of 290,000 active. Q99759. bead-based flow cytometry, Alexa488-MEK5 binding to MEKK3; actives lie on both sides; 0 = blocked by unlabeled MEK5, 100 = vehicle;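 active = binding response more than 3 SD above or below the average of its plate-row segment, actives on both sides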;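 note: Alexa488 bead fluorescence after subtracting the streptavidin-only scavenger bead signal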
MEKK2wt confirm: raises or lowers MEK5 binding to wildtype human MEKK2, retest. bead flow cytometry, Alexa488-MEK5 binding to MEKK2 WT; actives lie on both sides. 2.4% of 5,900 active. shares compounds with MEKK3 PB1 HTS. AID 1892. binding response (% of control), % at 10 µM; in the data active = binding response below about 16% or above about 210%; inactive = in between
MEKK2mut-MEK5: signal of MEK5 binding to mutant human MEKK2, retest; bead flow cytometry, Alexa488-MEK5 binding to MEKK2 mutant; 2% of 5,900 active; percent response, % at 10 µM; shares compounds with MEKK3 PB1 HTS; AID 1893; in the data active = percent response mostly above about 71%, no sharp cut-off; inactive = mostly below about 38%;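 note: higher means compound restores mutant binding toward wildtype level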
MEKK3-MEK5 inh: MEKK3-MEK5 PB1 inhibition, single concentration confirmation | shares compounds with MEKK3 PB1 HTS | bead flow cytometry, Alexa488-MEK5 binding to MEKK3; hits give low values | binding response (% of control), % at 10 µM | 1.8% of 5,900 active | AID 1894;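 active = binding response below 72% of control, or above a set upper limit, though filed actives all read lower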;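 note: 100% = DMSO only wells and 0% = binding blocked by excess unlabeled MEK5; lower values mean stronger disruption of MEK5 binding to MEKK3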
Active calls of the source: *; x = no result given; [ ] = remark or other dose.

SMILES	MEKK2mut PB1 HTS	MEKK2wt PB1 HTS	GRK2 inh	MEKK3 PB1 HTS	MEKK2wt confirm	MEKK2mut-MEK5	MEKK3-MEK5 inh
N=C(N)SCc1cn(-c2ccccc2)nc1-c1ccc(Br)cc1	107.0*	256.0*	x	115.0	265.0*	105.0*	113.0
O=C(CCC1N=C2c3ccccc3N=C(SCc3ccc(F)cc3)N2C1=O)NCc1ccco1 (stereo not drawn)	0.0	98.0	1.0	101.0	x	x	x
O=C(Nc1cccc2ncccc12)c1ccc(F)cc1	0.0	101.0	1.0	132.0*	108.0	-2.0	103.0
O=C(Cc1cccs1)N1CCN(c2cccc(Cl)c2)CC1	-12.0	94.0	1.0	100.0	x	x	x
O=C(NNc1nc(-c2ccccc2)cs1)c1cccs1	-35.0	76.0	0.0	69.0*[inhibitor]	100.0	0.0	104.0
CC(Cc1ccccc1)NC(=O)c1ccc([N+](=O)[O-])cc1 (stereo not drawn)	0.0	99.0	3.0	98.0	x	x	x
Cc1oc(-c2cccc(Cl)c2)nc1CN1CCC(C(=O)NC2CC2)CC1	1.0	99.0	1.0	102.0	x	x	x
CCS(=O)(=O)N1N=C(c2cccc(NS(C)(=O)=O)c2)CC1c1ccccc1 (stereo not drawn)	x	x	36.0	x	x	x	x
C=CCN=C(C)C1=C(O)C(C)OC1=O (stereo not drawn)	1.0	103.0	7.0	134.0*	103.0	3.0	105.0
CCOC(=O)c1c(NC(=O)Cn2cc([N+](=O)[O-])cn2)sc2c1CCC2	-16.0	77.0	0.0	74.0	x	x	x
O=C(Nc1ccc(O)cc1)/C(=C\C=C\c1ccccc1)NC(=O)c1ccccc1	-9.0	93.0	1.0	99.0	x	x	x
Cc1c(Cl)cccc1NC(=O)c1ccc(-n2ccnc2)nc1	-14.0	50.0*[inhibitor]	6.0	49.0*[inhibitor]	103.0	3.0	100.0
C[C@]12c3[nH]c4ccccc4c3CCN1C(=O)C(CC(=O)NCCc1ccccn1)C[C@@H]2C(=O)N1CCCCC1 (stereo partly drawn)	x	x	4.0	x	x	x	x
COc1ccc(S(=O)(=O)N2CCC(n3cnc4cc(C(F)(F)F)ccc43)CC2)cc1	4.0	107.0	5.0	126.0*	105.0	1.0	103.0
COc1ccc(-c2oc3ncnc(NCCCN4CCOCC4)c3c2-c2ccc(OC)cc2)cc1	10.0	138.0*	0.0	85.0	133.0	14.0	102.0
COc1cc(/C=C2/SC(=Nc3ccc(O)cc3)NC2=O)cc(OC)c1O	-5.0	99.0	2.0	99.0	x	x	x
Cc1ccc(C(=O)Nc2ccc(Br)c(C(F)(F)F)c2)cc1	31.0	170.0*	6.0	105.0	105.0	1.0	105.0
COc1ccc(S(=O)(=O)N/N=C(/C)c2ccncc2)cc1OC	2.0	101.0	0.0	99.0	x	x	x
COc1cc(C2CC(=O)Oc3c(C(CCN4CCOCC4)c4ccc(N(C)C)cc4)c(OC)cc(OC)c32)cc(OC)c1OC (stereo not drawn)	4.0	106.0	3.0	104.0	x	x	x
CN(C)c1ccc(NC(=O)CN2CCN(CC(=O)Nc3ccc(F)cc3)CC2)cc1	18.0	117.0	0.0	109.0	x	x	x
O=C(CSc1ccc(C(F)(F)F)cc1[N+](=O)[O-])Nc1ccc2ccccc2c1	0.0	106.0	3.0	194.0*	96.0	-6.0	99.0
COc1ccc(-c2noc(CN3CCOCC3)n2)cc1OC	-65.0	0.0*[inhibitor]	1.0	1.0*[inhibitor]	97.0	-6.0	98.0
CN1CCN(CCCNC(=O)c2ccc(/C=C3\Sc4ccccc4N(Cc4ccc(F)cc4)C3=O)cc2)CC1	41.0	163.0*	x	105.0	203.0	66.0	105.0
COc1cc(C2NC(=S)NC3=C2CCc2ccccc23)cc(OC)c1OC (stereo not drawn)	0.0	109.0	2.0	142.0*	98.0	1.0	104.0
Cc1ccc(-c2nc3ccccc3c(=O)n2CCN2CCOCC2)cc1	-11.0	94.0	0.0	96.0	x	x	x
